# Reference: ChEMBL document CHEMBL3988442, “University of Dundee, Small-Polar-MMV Screening Library” (2021)
# For some of these results: Potency and affinity values are given separately.
# Columns and labels:
# [1] = target: T1, Methionyl-tRNA synthetase, putative (Leishmania donovani (strain BPK282A1)) (UniProt E9BF75); experiment: Leishmania donovani Methionine tRNA synthetase (LdMetRS):v7. Dose response assay; type: functional; set-up: conc 80 nM, time 150 minutes
# T1 sequence (whole entry): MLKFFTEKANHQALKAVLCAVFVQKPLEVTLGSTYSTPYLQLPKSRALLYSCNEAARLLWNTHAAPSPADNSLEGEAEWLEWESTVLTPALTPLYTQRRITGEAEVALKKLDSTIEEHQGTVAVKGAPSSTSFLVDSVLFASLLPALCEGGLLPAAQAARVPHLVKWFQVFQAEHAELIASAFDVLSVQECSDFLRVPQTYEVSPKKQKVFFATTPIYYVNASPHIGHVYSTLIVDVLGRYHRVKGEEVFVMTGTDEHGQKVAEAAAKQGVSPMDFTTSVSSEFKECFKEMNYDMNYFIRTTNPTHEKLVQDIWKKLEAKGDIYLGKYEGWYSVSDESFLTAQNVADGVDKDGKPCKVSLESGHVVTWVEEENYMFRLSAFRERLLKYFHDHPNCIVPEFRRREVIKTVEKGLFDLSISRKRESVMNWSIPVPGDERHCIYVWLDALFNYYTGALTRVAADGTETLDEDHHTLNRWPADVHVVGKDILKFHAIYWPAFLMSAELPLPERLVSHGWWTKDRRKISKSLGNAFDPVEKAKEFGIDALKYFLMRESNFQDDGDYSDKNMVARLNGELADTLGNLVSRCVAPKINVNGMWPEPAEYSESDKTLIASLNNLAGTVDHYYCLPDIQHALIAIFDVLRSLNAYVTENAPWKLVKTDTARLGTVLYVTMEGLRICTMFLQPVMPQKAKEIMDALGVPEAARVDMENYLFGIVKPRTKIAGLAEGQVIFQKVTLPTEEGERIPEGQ
# [2] = target: Protein translocase subunit SecA (Escherichia coli (strain K12)) (UniProt P10408); experiment: Assay to Identify E. coli SecA ATPase Inhibitors; type: functional; set-up: scale not given: direction of the effect not stated beside the values; details: 30 µM
# Sequence of Protein translocase subunit SecA (Escherichia coli (strain K12)) (P10408 whole entry): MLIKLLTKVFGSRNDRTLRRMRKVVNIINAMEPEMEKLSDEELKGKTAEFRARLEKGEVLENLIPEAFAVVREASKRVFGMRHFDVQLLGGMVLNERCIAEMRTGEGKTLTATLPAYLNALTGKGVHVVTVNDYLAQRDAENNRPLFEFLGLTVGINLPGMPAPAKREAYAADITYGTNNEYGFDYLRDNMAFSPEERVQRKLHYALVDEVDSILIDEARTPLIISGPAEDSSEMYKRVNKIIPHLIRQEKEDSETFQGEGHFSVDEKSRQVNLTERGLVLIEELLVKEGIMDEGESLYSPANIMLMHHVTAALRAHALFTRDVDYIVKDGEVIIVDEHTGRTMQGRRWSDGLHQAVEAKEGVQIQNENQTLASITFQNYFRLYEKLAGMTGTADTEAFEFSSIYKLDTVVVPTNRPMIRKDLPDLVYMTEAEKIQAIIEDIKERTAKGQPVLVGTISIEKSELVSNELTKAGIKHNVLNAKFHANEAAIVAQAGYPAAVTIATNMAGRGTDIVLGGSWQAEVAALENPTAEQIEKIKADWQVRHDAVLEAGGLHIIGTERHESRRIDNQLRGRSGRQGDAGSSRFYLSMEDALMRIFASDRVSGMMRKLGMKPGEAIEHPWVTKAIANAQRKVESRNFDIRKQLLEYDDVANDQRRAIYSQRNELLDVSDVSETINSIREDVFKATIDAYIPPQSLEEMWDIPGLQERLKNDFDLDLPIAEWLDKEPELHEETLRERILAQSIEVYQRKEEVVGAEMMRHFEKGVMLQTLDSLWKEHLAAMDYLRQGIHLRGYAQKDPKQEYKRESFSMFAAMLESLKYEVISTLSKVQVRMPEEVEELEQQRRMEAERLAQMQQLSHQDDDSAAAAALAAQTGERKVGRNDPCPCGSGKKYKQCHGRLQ
# [3] = target: T2, Ubiquitin-activating enzyme e1, putative (Leishmania donovani (strain BPK282A1)) (UniProt E9BSI1); experiment: Leishmania donovani Ubiquitin Activating Enzyme (LdE1); type: functional; set-up: scale not given: direction of the effect not stated beside the values; details: 30 µM
# T2 sequence (whole entry): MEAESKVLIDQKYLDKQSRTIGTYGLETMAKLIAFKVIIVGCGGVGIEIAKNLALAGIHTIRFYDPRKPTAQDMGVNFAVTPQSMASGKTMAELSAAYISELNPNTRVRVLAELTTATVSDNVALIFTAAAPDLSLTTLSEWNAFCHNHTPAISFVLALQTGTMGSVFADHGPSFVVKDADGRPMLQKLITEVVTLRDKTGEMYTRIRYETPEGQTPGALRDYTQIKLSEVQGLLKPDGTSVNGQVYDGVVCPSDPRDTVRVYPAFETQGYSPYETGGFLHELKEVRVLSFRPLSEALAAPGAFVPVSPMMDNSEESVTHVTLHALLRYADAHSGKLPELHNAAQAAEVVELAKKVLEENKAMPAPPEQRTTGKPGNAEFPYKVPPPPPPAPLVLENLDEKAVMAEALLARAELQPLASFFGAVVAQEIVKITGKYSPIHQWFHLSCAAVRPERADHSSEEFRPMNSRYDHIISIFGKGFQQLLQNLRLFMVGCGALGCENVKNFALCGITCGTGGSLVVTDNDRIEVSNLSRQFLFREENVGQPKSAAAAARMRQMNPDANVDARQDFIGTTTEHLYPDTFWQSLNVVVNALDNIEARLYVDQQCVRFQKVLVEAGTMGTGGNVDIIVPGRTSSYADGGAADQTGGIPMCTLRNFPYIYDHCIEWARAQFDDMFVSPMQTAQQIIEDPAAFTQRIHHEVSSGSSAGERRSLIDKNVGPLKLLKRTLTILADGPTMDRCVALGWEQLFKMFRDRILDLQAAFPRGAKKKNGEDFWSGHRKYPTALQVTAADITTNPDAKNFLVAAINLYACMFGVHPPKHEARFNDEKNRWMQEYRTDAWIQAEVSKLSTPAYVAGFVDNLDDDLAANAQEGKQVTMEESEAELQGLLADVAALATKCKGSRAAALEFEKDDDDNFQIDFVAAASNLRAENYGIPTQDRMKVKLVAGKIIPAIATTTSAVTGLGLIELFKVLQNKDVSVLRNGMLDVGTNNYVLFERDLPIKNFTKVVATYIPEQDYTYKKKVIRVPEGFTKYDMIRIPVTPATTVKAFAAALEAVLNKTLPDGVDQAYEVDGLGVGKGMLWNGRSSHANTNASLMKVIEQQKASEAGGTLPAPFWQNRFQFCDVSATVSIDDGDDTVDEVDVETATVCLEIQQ
# [4] = target: Sialic acid-binding Ig-like lectin 9 (Homo sapiens) (UniProt Q9Y336); experiment: Hs-Siglec9 ALPHAscreen SOP 20170721; set-up: scale not given: direction of the effect not stated beside the values; details: 10 µM
# Sequence of Sialic acid-binding Ig-like lectin 9 (Homo sapiens) (Q9Y336 whole entry): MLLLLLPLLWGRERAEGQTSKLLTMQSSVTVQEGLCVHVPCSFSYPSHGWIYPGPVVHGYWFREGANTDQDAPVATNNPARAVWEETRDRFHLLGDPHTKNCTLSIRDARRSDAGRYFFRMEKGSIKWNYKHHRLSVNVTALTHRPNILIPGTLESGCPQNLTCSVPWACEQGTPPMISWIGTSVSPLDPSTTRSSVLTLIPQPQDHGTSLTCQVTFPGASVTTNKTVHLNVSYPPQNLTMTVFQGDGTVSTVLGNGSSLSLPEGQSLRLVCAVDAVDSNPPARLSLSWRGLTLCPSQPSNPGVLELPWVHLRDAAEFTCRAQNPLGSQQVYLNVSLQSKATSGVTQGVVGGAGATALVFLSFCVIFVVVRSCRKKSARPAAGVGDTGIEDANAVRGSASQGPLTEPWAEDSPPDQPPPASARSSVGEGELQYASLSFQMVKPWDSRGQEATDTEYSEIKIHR
# [5] = test system: Trypanosoma cruzi; experiment: Trypanosoma cruzi phosphomannomutase and mannose-1-phosphate guanylyltransferase assay; type: functional; set-up: scale not given: direction of the effect not stated beside the values; details: 10 µM
# [6] = target: T3, Arginase-2, mitochondrial (Homo sapiens) (UniProt P78540); experiment: in vitro enzyme assay to detect the production of urea directly proportional to the activity of Arginase II; type: functional; set-up: scale not given: in the data most compounds retested in dose-response had high values; details: 33.3 µM
# T3 sequence (whole entry): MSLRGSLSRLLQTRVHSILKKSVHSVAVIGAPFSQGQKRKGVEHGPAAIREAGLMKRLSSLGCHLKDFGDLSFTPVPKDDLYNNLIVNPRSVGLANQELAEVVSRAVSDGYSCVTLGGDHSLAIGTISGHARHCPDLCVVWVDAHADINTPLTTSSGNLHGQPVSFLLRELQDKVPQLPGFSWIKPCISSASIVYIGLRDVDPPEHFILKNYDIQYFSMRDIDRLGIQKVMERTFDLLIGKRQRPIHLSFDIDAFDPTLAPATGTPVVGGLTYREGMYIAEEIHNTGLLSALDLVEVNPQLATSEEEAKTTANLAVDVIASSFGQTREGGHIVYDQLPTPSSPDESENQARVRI
# [7] = target: T4, Proteasome subunit beta (Trypanosoma cruzi) (UniProt O96673); experiment: Trypanosoma cruzi proteasome chymotrypsin-like activity (TcProtChymo) assay.; type: functional; set-up: scale not given: in the data most compounds retested in dose-response had high values; details: 9.37 µM
# T4 sequence (whole entry): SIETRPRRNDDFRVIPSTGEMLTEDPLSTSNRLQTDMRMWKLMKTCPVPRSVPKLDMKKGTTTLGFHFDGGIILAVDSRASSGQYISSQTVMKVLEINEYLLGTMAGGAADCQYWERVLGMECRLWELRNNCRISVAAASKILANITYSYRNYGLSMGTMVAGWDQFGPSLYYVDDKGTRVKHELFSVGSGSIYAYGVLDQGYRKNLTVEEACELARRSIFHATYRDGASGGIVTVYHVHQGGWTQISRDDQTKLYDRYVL
# [8] = species: Homo sapiens; experiment: To identify inhibition of the IFN signalling (Jak-Stat) pathway via expression of an eGFP reporter gene under the control of an IFN-stimulated response element (ISRE) containing MxA promoter.; type: functional; set-up: scale not given: direction of the effect not stated beside the values; details: 30 µM
# [9] = target: T5, Tyrosyl-tRNA synthetase, putative (Trypanosoma cruzi (strain CL Brener)) (UniProt Q4DSP6); experiment: Trypanosoma cruzi tyrosyl tRNA synthetase (TcYRS) _High Tyrosine SOP; type: functional; set-up: scale not given: in the data most compounds retested in dose-response had high values; details: 30 µM
# T5 sequence (whole entry): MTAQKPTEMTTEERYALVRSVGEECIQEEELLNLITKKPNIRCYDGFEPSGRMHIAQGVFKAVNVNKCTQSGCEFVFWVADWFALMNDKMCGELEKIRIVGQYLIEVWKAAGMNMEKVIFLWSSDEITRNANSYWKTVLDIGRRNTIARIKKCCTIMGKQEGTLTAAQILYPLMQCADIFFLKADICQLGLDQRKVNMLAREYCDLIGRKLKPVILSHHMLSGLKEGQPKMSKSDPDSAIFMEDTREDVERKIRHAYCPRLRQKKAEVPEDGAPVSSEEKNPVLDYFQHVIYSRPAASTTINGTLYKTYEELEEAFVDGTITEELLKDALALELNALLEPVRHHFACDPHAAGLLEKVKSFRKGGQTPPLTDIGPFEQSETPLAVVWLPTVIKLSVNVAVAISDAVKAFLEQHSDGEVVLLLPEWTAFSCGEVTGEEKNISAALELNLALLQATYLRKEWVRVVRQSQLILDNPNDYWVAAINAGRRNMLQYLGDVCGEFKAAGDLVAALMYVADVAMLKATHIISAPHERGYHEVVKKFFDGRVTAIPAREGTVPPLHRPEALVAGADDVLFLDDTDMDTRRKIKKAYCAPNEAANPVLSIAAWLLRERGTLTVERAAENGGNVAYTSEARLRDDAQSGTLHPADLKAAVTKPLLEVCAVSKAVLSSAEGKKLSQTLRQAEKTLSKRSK
# [10] = target: T5, Tyrosyl-tRNA synthetase, putative (Trypanosoma cruzi (strain CL Brener)); experiment: Trypanosoma cruzi tyrosyl tRNA synthetase (TcYRS) SOP; type: functional; set-up: scale not given: direction of the effect not stated beside the values; details: 30 µM
# [11] = target: Chromo domain-containing protein 1 (Saccharomyces cerevisiae (strain ATCC 204508 / S288c) (Baker's yeast)) (UniProt P32657); experiment: ScCHD-1 Enzyme Inhibition Assay; type: functional; set-up: scale not given: in the data most compounds retested in dose-response had high values; details: 30 µM
# Sequence of Chromo domain-containing protein 1 (Saccharomyces cerevisiae (strain ATCC 204508 / S288c) (Baker's yeast)) (P32657 whole entry, the tested form may be a part): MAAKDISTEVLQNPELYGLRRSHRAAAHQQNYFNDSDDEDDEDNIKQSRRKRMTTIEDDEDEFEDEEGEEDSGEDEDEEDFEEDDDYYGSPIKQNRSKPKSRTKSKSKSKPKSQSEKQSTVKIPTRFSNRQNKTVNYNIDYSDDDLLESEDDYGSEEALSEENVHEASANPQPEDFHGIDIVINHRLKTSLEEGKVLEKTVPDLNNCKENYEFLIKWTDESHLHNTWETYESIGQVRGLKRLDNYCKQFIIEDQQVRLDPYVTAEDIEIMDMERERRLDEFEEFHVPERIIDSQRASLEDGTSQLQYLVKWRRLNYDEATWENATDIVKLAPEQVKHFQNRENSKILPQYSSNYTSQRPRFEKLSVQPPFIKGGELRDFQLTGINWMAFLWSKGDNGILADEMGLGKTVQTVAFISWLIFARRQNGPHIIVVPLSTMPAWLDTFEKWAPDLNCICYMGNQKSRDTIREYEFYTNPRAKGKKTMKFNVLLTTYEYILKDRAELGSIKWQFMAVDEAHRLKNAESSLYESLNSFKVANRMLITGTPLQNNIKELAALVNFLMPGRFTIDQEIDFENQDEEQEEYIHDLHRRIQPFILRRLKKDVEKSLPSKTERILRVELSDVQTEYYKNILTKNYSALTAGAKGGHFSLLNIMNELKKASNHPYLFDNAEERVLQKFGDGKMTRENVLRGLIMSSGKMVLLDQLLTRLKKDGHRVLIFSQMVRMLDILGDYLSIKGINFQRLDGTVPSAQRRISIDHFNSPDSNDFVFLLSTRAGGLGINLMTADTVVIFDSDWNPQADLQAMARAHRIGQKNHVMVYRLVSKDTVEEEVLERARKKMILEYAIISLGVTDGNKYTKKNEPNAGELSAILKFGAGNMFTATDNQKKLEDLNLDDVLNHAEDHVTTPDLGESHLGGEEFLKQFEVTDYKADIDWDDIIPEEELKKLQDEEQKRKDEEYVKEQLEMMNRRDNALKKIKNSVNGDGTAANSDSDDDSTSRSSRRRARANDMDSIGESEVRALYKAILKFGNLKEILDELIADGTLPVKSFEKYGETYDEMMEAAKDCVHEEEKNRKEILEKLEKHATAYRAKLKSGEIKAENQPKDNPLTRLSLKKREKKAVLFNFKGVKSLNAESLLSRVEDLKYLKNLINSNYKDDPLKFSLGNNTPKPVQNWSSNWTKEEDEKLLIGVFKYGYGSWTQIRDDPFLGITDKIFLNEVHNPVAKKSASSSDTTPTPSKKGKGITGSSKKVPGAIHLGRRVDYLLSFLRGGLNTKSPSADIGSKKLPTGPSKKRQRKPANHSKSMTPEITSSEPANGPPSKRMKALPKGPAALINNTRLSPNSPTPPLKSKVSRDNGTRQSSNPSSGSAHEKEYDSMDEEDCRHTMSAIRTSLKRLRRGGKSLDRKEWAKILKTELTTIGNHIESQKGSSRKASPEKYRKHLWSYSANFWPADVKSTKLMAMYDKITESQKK
smiles,measurement,setting,value
CC(C)C[C@H](N)COc1cccc(F)c1Oc1cccc(Cl)c1,PXC50,"[1]; BOTTOM 6.91310013, HILLSLOPE 1.495350679, MAX_EFFECT 83.36221837, TOP 100.0",4.36
same,PXC50,"[1]; BOTTOM 8.664927698, HILLSLOPE 1.748800753, MAX_EFFECT 77.85234899, TOP 95.40759793",4.33
same,PXC50,"[1]; BOTTOM 9.147353303, HILLSLOPE 1.551603339, MAX_EFFECT 81.25, TOP 100.0",4.34
same,PXC50,"[1]; BOTTOM -0.863158235, HILLSLOPE 2.70922767, MAX_EFFECT 71.29186603, TOP 83.59060963",4.29
same,PXC50,"[1]; BOTTOM -4.44021311, HILLSLOPE 1.559741226, MAX_EFFECT 77.3512476, TOP 100.0",4.35
CC(=O)N1CCN(c2ccc3ccc(C(=O)NC4CCCC4)cn23)CC1,PXC50,"[1]; BOTTOM 0.0163, HILLSLOPE 3.098457383, MAX_EFFECT 65.01650165, TOP 63.35125002",4.68
same,PXC50,"[1]; BOTTOM 1.065846223, HILLSLOPE 1.103958369, MAX_EFFECT 61.67400881, TOP 100.0",4.54
same,PXC50,"[1]; BOTTOM 3.194533203, HILLSLOPE 3.014598033, MAX_EFFECT 67.98418972, TOP 64.53848237",4.96
same,PXC50,"[1]; BOTTOM 4.030962781, HILLSLOPE 1.885788534, MAX_EFFECT 71.11111111, TOP 74.41524471",4.79
same,PXC50,"[1]; BOTTOM 4.940042643, HILLSLOPE 1.835166553, MAX_EFFECT 81.72043011, TOP 100.0",4.36
same,PXC50,"[1]; BOTTOM 5.527382632, HILLSLOPE 1.355052942, MAX_EFFECT 67.14876033, TOP 100.0",4.56
same,PXC50,"[1]; BOTTOM 8.593441039, HILLSLOPE 3.55536171, MAX_EFFECT 67.39130435, TOP 63.3453536",4.8
same,Percent Effect,[2],-2.65%
same,Percent Effect,[3],14.3%
same,Percent Effect,[4],3.54%
same,Percent Effect,[5],-0.563%
same,Percent Effect,[6],1.37%
same,Percent Effect,[7],12.4%
same,Percent Effect,[8],8.76%
same,Percent Effect,[9],31.9%
same,Percent Effect,[10],15%
same,Percent Effect,[11],-4.27%
